From PubChem
Rows were chosen to be rich in hits. Some 10% of all compounds tested hit in one or more screens of this group.
HPGD inh = inhibitors of human 15-hydroxyprostaglandin dehydrogenase (HPGD). P15428. purified HPGD, NADH fluorescence kinetic, PGE2 substrate. Potency, µM, for the others: top-dose activity change, negative = inhibition, most hits filed as inhibitors. 4.3% of 150,000 active. AID 894; active = well fitted inhibition curve with a large enough effect, not every such curve was filed as active; inconclusive = small, poorly fitted or top-dose-only effect, or another doubt; inactive = no such curve, though single readings can be large or run the other way; note: potency is the fitted concentration of half-maximal effect
Target sequence (P15428 whole entry, looked up): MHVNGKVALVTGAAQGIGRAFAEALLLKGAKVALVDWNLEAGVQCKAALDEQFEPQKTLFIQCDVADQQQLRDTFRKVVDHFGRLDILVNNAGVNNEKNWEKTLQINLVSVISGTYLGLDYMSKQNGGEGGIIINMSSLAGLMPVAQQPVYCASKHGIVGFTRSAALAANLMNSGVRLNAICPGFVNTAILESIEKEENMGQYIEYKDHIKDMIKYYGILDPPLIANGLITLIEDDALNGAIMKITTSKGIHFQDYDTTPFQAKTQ
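20 nM HPGD preincubated 15 min at room temperature with compound in 50 mM Tris-HCl pH 8, 0.01% Tween 20. Started with 1 mM NAD+ and 30 uM prostaglandin E2; NADH fluorescence (360/450 nm) read 5 times over 30-s intervals, last minus first.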
GLA inh pH 4.5 = alpha-galactosidase A (human) inhibition, pH 4.5; P06280; purified enzyme, 4-MU-alpha-Gal fluorescence, pH 4.5; activity change, negative = inhibition, % at 105 µM; 230,000 tested, under 10 active;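 note: 0% = full activity with enzyme and -100% = basal without enzyme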
ALDH1A1 block = blocks purified human ALDH1A1 activity. P00352. Purified ALDH1A1, NADH fluorescence, propionaldehyde substrate. Potency, µM (highest dose often 75.3 µM), inactives show top-dose activity, negative = inhibition, most hits filed as inhibitors. 7.3% of 220,000 active. AID 1030; active = well fitted inhibition curve with a large enough effect, not every such curve was filed as active; inconclusive = small, poorly fitted or top-dose-only effect, or another doubt; inactive = no such curve, though single readings can be large or run the other way;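 note: potency is the fitted concentration of half-maximal effect; plate controls were no enzyme wells and a reference inhibitor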
ALOX12 inhib = blocks human 12-lipoxygenase activity. P18054. purified 12-hLO, xylenol orange hydroperoxide absorbance. Potency, µM (top dose mostly 57.1 µM), without a hit: at the top dose activity change, negative = inhibition, usual class: inhibitors. 0.12% of 150,000 active; note: potency is the fitted concentration of half-maximal effect; nearly all actives have a fitted effect of over 55% in size
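150 nM 12hLO, 25 mM Hepes pH 7.0 + 0.01% Triton X-100; cpd preinc 15 min RT; 40 uM arachidonic acid, 30 min RT; Fe-XO 30 min; A573/A405 ratio as read-out.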
aGal spleen mod = alpha-galactosidase A (human) modulation | P06280 | human spleen homogenate, 4MU-alpha-Gal fluorescence, 40 min | Potency, µM (titrated, usually from 80 µM), for the others: top-dose activity change, negative = inhibition, most hits filed as inhibitors | 0.008% of 240,000 active;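 note: potency is the fitted concentration of half-maximal effect; 0% = enzyme with vehicle and -100% = no enzyme basal signal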
Target sequence (P06280 32-429 limits assumed): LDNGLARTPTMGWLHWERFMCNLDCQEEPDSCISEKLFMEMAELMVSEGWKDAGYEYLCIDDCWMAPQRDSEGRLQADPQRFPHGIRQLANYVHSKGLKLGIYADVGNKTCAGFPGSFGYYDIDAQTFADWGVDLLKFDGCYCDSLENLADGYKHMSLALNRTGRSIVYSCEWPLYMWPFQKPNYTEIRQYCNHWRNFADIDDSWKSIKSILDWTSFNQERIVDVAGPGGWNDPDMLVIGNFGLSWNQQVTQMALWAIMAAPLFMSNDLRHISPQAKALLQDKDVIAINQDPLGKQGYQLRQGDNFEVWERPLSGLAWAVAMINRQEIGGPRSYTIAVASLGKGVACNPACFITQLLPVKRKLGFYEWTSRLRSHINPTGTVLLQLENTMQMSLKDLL
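Inhibition or activation of alpha-galactosidase in human spleen homogenate is scored by 4-MU fluorescence after 40 min at 37C, pH 5.0, with 1 mM substrate. AC50s come from concentration-response fitted to the Hill equation.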
PNC inhibitor = inhibitors of perinucleolar compartment assembly | PC3M PTB-GFP, PNC prevalence imaging, 16 h; hits give low values | activity change (PNC), negative = inhibition, % at 10 µM | 3.1% of 140,000 active | AID 2417;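 active = readout at or below -70, meaning at least 70% loss of cells showing the perinucleolar compartment, a nuclear body marking cancer cells; inconclusive = readout between -30 and a set limit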;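 note: plate controls were DMSO wells for no effect and camptothecin positive control wells for full effect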
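Read-out is percentage of cells bearing a perinucleolar compartment, from automated 20x imaging of fixed, Hoechst-stained PC3M PTB-GFP cells. Cells were seeded 4 h, then exposed 16 h to compound (23 nl of library stock) in duplicate plates.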
Active calls of the source: *; ? = inconclusive; / = no result given; [ ] = dose if it differs, or a comment. Unless noted, calls come from the whole dose curve; as a rule, active = well fitted curve in the direction sought with a large enough effect; inconclusive = small, poorly fitted or top-dose-only effect, or another doubt; inactive = no such curve, though single readings can be large; an effect the other way counts as inactive or inconclusive. Unless noted, % is set by controls: 0 for no effect and ±100 for the full control effect.

SMILES	HPGD inh	GLA inh pH 4.5	ALDH1A1 block	ALOX12 inhib	aGal spleen mod	PNC inhibitor
C=C(C)Cn1c(SCC#N)nc2ccccc2c1=O	-15%	-10	10µM*	-5%	-3%	9
CC(=C/c1ccc(C(C)C)cc1)/C=N/NC(=O)CSc1ccccn1	-23%	-7	?	-7%	9%	?
COc1ccc2c(C(=O)CN(C)C3CCCCC3)c[nH]c2c1	-15%	-4	?	-4%	-8%	-100*
O=C(O)CCCNS(=O)(=O)c1ccc2ccccc2c1	-14%	8	3.2µM*	-2%	0%	41
Cc1occc1C(=O)Nc1cccc(C(=O)NCc2ccccc2)c1	22µM*	2	?	2%	1%	-29
C=CCOC(=O)C(=O)/C=C/c1c(C)n(C)n(-c2ccccc2)c1=O	/	-8	?	/	1%	/
COc1ccc(NS(=O)(=O)c2ccc3oc(SC4CCOC4=O)nc3c2)cc1 (stereo not drawn)	32µM*	6	0.56µM*	-6%	11%	14
CCOC(=O)c1ccc(-n2c(=S)sc3c(=O)[nH]c(C)nc32)cc1	6.3µM*	3	7.1µM*	-2%	-2%	?
C=CCOc1c(Br)cc(/C=N/n2c(CC)n[nH]c2=S)cc1Br	3.2µM*	-8	8%	2%	4%	-24
CCN(CC)S(=O)(=O)c1cccc(-c2nnc(SCC(=O)NCCC3=CCCCC3)n2N)c1	-2%	-4	?	-6%	12%	-17
Cc1ccc(C)c(-n2nnnc2SCC(=O)c2ccc3c(c2)NC(=O)CO3)c1	-27%	-6	0.63µM*	-25%	4%	-11
NC(=O)C1CCN(C(=O)CN2CCCc3ccccc32)CC1	?	3	20µM*	-1%	5%	-2
COc1ccc(C2c3sc(=O)[nH]c3SCC2C(N)=O)cc1 (stereo not drawn)	/	-3	/	/	5%	/
O=C1OC(=O)[C@@H]2[C@@H]1[C@@H]1CC[C@H]2O1	/	/	/	-3%	/	/
C/C(=N\NC(=O)Cc1csc(N2CCOCC2)n1)c1ccccc1	-10%	5	1%	2%	1%	-7
COc1ccc(C2=NCC(CSc3nccc(=O)[nH]3)S2)cc1 (stereo not drawn)	14µM*	0	?	-1%	3%	-12
CC/C(=N/Nc1ccccc1Cl)c1cnnc(-c2ccccc2)n1	-13%	0	2%	3%	-2%	290
O=[N+]([O-])c1cc(C(F)(F)F)ccc1Sc1ccc2ccccc2n1	16µM*	-6	?	-9%	-6%	-20
CCC(OC(=O)c1ccco1)C(=O)NCc1ccc(C)cc1 (stereo not drawn)	28µM*	7	-3%	-4%	-4%	36
CC(/C=N/NC(=O)Cc1cccs1)=C\c1ccco1	-9%	3	?	-2%	-5%	90
S=C1NCCc2ccccc2C1c1ccccc1Cl (stereo not drawn)	-7%	-3	6%	-27%	-4%	28
O=c1c2ccccc2cnn1Cc1n[nH]c(=S)n1-c1ccccc1Cl	?	-6	32µM*	-2%	-1%	-17
COc1cc(CNc2ccc(O)cc2)cc(Br)c1OCc1ccccc1F	-11%	2	22µM*	?	0%	14
Nc1cc(=O)[nH]c(SCC(=O)N2CCCCC2)n1	/	-5	-10%	/	-2%	/
CCOC(=O)c1c(-c2cccs2)csc1NC(=O)C(C)(C)C	?	-6	0%	3%	-7%	22
SMILES	HPGD inh	GLA inh pH 4.5	ALDH1A1 block	ALOX12 inhib	aGal spleen mod	PNC inhibitor
COc1ccc(CNC(=O)CCSCc2ccccc2Cl)c(OC)c1	-24%	0	?	-5%	-15%	6
COc1ccccc1-c1nnc(SCC(=O)Nc2ccc(Cl)cc2Cl)o1	-12%	-1	-11%	-19%	-4%	-22
O=C1Nc2ccccc2[C@]1(O)Cc1ccccn1	2%	/	10%[13.5 µM]	-1%[11.4 µM]	/	/
Cc1csc(Nc2ccccc2)n1	/	-25	-8%	/	3%	/
COc1cccc(OC)c1-c1nn2c(-c3ccco3)nnc2s1	16µM*	5	?	-7%	1%	?
COc1ccc(-c2nc(-c3ccccc3)oc2Nc2c(C)cccc2C)cc1	-8%	5	1%	-2%	4%	/
Cc1c(C(=O)OCCOc2ccccc2)[nH]c2c1C(=O)CCC2	-18%	-7	-15%	5%	0%	-14
O=c1c(-c2cccs2)nc2cnc(N3CCNCC3)nc2n1Cc1cccs1	/	/	?	/	7%	/
CC(OC(=O)/C=C/c1ccco1)C(=O)Nc1cccc([N+](=O)[O-])c1 (stereo not drawn)	?	6	?	-3%	5%	-84*
CC1=NN(c2ccccc2)C(=O)[C@@H]1N=Nc1ccc(S(N)(=O)=O)cc1	-8%	/	13%[13.5 µM]	4%[11.4 µM]	/	/
Cc1noc(C)c1C(=O)N1CCC2(CCCN(c3ccncc3)C2)CC1	-9%	/	4%	-1%	-5%	/
CCOC(=O)C1CCCN(c2c(N3CCc4ccccc4C3)c(=O)c2=O)C1 (stereo not drawn)	28µM*	-5	?	-3%	-4%	-24
COc1cc(C2NC(=O)NC(O)(C(F)(F)F)C2C(=O)c2cccs2)ccc1O (stereo not drawn)	-7%	-2	22µM*	-1%	-6%	3
N#Cc1ccc(C(c2nnnn2Cc2ccccc2)N2CCCC2)cc1 (stereo not drawn)	-10%	5	0%	2%	1%	61
N#Cc1ccc(CN2CCCC3(CCN(C(=O)c4cccc(F)c4)CC3)C2)cc1	-13%	/	?	-8%	15%	/
CC1(c2ccccc2)NC(=S)N2C1NC(=S)N2c1ccccc1 (stereo not drawn)	-2%	6	32µM*	-8%	6%	?
Cc1cc(C)c(S(=O)(=O)Nc2ccc(O)cc2)c(C)c1	-7%	-2	1%	-5%	-12%	?
O=C(O)c1cccc(S(=O)(=O)N2CCCC2)c1	-18%	1	1%	-1%	-13%	16
C=C(C#N)C(=O)OCC	-6%	/	8.9µM*	-2%	9%	/
COC(=O)c1c(NC(=O)COC(=O)Cn2cnc3ccccc32)sc(C)c1C	-19%	10	25µM*	-5%	-12%	2
Cc1ccc(NC(=O)c2ccc(CSc3nnc(C)s3)cc2)cc1	-14%	-3	?	5%	3%	-100*
COc1cccc([C@@H]2Oc3ccc(OC)cc3/C(=N/OC[C@@H](C)[C@H](OCc3ccccc3)C(C)C)[C@@H]2O)c1	/	/	-1%[13.5 µM]	/	-6%[17.5 µM]	/
c1ccc(Nc2ncnc3ccc(-c4ccc5c(c4)OCO5)cc23)cc1	-29%	-5	4%	-3%	4%	/
